Laboratory results reported in the OligoGym collection.

biological target: ROPN1; test: pooled miR-30 sensor sort-seq; sequence = guide strand; details: shRNA
Further: reference of the scale not given here.

Sequence | sensor-assay potency score (higher = more potent)
TCACTGTGATTATACCATCAGG | -1.52
TATGGTCACATGATAAGACCTC | -0.256
TCCACTTTGGCAATATACGTGT | -0.784
TTCCATGTAGTTTAGCATCCTG | -0.0226
ATCAGGGCCAATTACTTCCTGT | -0.778
ATTCTGAAGTACAATCATCTCT | 0.029
TCTGAAGTACAATCATCTCTGT | 0.301
TCCATGTAGTTTAGCATCCTGC | -1.26

biological target: RORB; test: as above; details: shRNA

Sequence | sensor-assay potency score (higher = more potent)
TTCCAGTCATGTCAAGTCCTGA | -0.578
TTGATCATTTTGACAGAGCTCC | 0.0925
TTAATTTCTTCATAGGTGTGGG | 0.03
TTCACATGTGATGACTCCGTAG | -1.17
TATCTGTTTGATTCCAGTCATG | -1.6
TTGCTTAAATACCTGCAGCTTC | -0.375
ATCATTTTGACAGAGCTCCATG | -1.14
TTGTTCTGCTGGCTCCTCCTAA | -0.741
TTTAATTTCTTCATAGGTGTGG | 0.75
TTAAACAGTTTCTCTGCCTTGG | 0.233
TATAACGGAGGAAACAGTGTAT | 0.0235
TAGGGCAAGACACTTCTGCAGT | -0.56

biological target: RPF2; test: as above; details: shRNA

Sequence | sensor-assay potency score (higher = more potent)
TTTCAGTGCATACACATCTTTA | -0.778
TCTTTTTATATAGTACACCGTA | -0.652
TAGTCTTCTATAATCTTCTGTT | -0.606
ATAATCTTCTGTTACATCGAAA | -0.564
TTGTAGTTTGCTTAGGTCTTGC | -0.359
TTAGTCTTCTATAATCTTCTGT | 0.354
TTTGCTTAGGTCTTGCTTCTGC | 0.678
TTACATCGAAATCATCGCCAGC | -0.787
TTATATAGTACACCGTATGGTT | -0.793
TTAAGTACTTTTGTCACTGTTG | -0.124
TAATTTATAAAGGTCATCCGAT | -0.21
TTCAACAGCAACTTATAGCTTC | 0.301

biological target: RPL19; test: as above; details: shRNA

Sequence | sensor-assay potency score (higher = more potent)
TTCATTGGTCTCATTGGGGTCT | 0.294
TGTTTTTGAACACATTCCCCTT | -1.21
TTGCGTGCTTCCTTGGTCTTAG | -0.319
TTACCTATGCCCATGTGCCTGC | -0.132
TACAGGCTGTGATACATGTGGC | -1.14
AAGTCTTGATGATCTCCTCCTT | 0.211
TAAAGTCTTGATGATCTCCTCC | 0.336
TTGATGATCTCCTCCTTCTTGG | 0.222
